# In all, about 33,000 sequences were measured (“E-score (-0.5 to 0.5)”: median about -0.012, highest 2% from about 0.27 on). For the sample, the highest values were picked, then their nearest neighbours and some sequences at random.
# Molecular target: T1, Vhr1 (UniProt P40522)
# T1 sequence: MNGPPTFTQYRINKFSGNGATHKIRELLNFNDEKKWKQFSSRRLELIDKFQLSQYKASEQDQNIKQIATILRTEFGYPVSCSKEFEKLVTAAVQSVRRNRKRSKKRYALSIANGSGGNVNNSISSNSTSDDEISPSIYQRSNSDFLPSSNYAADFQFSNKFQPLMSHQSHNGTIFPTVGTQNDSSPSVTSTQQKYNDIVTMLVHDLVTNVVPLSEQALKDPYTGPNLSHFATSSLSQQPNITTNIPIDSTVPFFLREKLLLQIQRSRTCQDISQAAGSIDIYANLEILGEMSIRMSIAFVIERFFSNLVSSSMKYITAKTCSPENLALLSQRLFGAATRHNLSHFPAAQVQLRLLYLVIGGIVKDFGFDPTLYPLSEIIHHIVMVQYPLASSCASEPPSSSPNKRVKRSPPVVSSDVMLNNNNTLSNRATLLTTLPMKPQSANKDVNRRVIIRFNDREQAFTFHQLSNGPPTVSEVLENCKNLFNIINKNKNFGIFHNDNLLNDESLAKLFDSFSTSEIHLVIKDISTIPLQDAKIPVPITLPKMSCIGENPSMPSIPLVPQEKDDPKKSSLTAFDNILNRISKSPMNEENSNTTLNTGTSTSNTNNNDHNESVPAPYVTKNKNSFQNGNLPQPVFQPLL
# Experiment: PBM E-score (8-mer binding enrichment) (E-score (-0.5 to 0.5)); higher = stronger / more preferred TF binding
# Conditions: protein concentration: 200 nM; construct: GST-full length
# Experimental: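 Universal 'all 10-mer' protein binding microarrays (Agilent AMADID 015681) probed with GST-tagged S. cerevisiae TFs (full-length or DBD) made by in vitro transcription/translation (PURExpress), about 100-200 nM. Bound TF was detected with fluorescent anti-GST. Each ungapped 8-mer (which stands for itself and its reverse complement) is scored by the PBM enrichment score (E-score), a modified Wilcoxon-Mann-Whitney statistic from -0.5 to +0.5, computed with the Universal PBM Analysis Suite. Scale: above 0.35 generally sequence-specific binding.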
row,Sequence,PBM E-score
1,GAGTCAAA,0.312
2,GGAGTCTA,0.0135
3,AAAAGAGG,-0.134
4,GAGGCGGC,0.0803
5,GAACGATA,-0.0543
6,ATCCCCAC,0.122
7,ACATAGAC,0.0646
8,AACCTCAA,-0.195
9,GGTCACTA,-0.0218
10,AATCATCG,0.334
11,TAAAGCAA,-0.0681
12,AGTCGCTG,0.216
13,AAAGTCGC,0.137
14,CTAGCTGA,0.0125
15,CAATCAAG,0.00756
16,GCATCATA,0.136
17,AAAGGCGT,-0.19
18,CATATCAA,0.278
19,AACACACA,0.33
20,GCCCCACC,0.265
21,CGGCCTCA,0.024
22,CTCGTGAA,0.0314
23,AATGAGCC,-0.00477
24,CCACTCGG,-0.147
25,GGATCAAC,-0.0769

row,Sequence,PBM E-score
1,CTGATTTA,0.00054
2,GGATCCGA,-0.0296
3,ATGATTCG,0.412
4,GATACACC,0.197
5,CAAGTCAG,0.208
6,CCTATCTA,-0.245
7,CTAGGTTC,-0.0959
8,GGGATGAC,0.323
9,GAGCCAAC,-0.0688
10,ATGTGTGA,0.29
11,ACTCACGA,0.243
12,AACCGCCC,0.0139
13,GGTCGACC,0.32
14,ATGACTAC,0.462
15,TACTCGCA,0.263
16,AGTCGACC,-0.0312
17,ACTTCTTG,-0.106
18,CGTCATGC,0.0219
19,TAGTCGAA,0.0212
20,GGCCATAC,0.0276
21,AGGACTGG,0.113
22,CGAGTCGA,0.224
23,GACCCGCA,0.109
24,TAGAGTCA,0.355
25,ACGTGATG,0.00697

row,Sequence,PBM E-score
1,TATCATGA,0.189
2,AGTCATCC,0.464
3,CGGCGGGC,0.221
4,CACTCAGC,0.044
5,CGAGTCAG,0.429
6,AATCAGGG,0.133
7,CAATCACC,0.238
8,ATTGAGAA,0.113
9,AGGATTCC,0.0112
10,CCTCACAA,0.115
11,ATGAATCG,0.214
12,AGAGAAGA,-0.148
13,AACATCGG,0.0341
14,ATACATAA,0.135
15,ATCATTAC,0.274
16,CGTCCCAC,0.0371
17,ACCCCACC,0.385
18,AATCCTAC,-0.159
19,CATGCTGA,0.275
20,AGTCAGCA,0.346
21,GATATATC,0.0354
22,CTGGCTGA,0.143
23,CAATCAGG,0.0706
24,GATACATA,0.332
25,GGTGTCCA,-0.0191

row,Sequence,PBM E-score
1,CTCAGTGA,0.111
2,AGTGAGAC,0.0195
3,CGCGGTCC,-0.137
4,GACACAGC,0.129
5,AGAGTCAG,0.399
6,ACACAGCT,0.127
7,ATGAATCC,0.0842
8,ACTACACG,0.221
9,CACTCCGC,0.144
10,CGGCGTGA,0.142
11,GGTCATAC,0.0467
12,GCTAAACA,-0.0852
13,TGTCATAA,-0.0558
14,GTAGGCGA,0.097
15,ATATATAG,0.132
16,CCTGAGTA,0.205
17,GAGGGTGA,0.153
18,AGACTTGC,-0.249
19,GCCACTCC,0.205
20,GGCTGCCA,0.181
21,ATGGCTCA,0.293
22,CACTCAAC,0.0922
23,CCTCGGCG,0.283
24,ATGTGTGC,0.12
25,ATCCTCCC,-0.107

row,Sequence,PBM E-score
1,CCAAGCAC,0.112
2,ACATGCCA,0.0538
3,CCAGTCAA,0.045
4,GGTCACCA,-0.102
5,ATCATGCA,0.192
6,CATACTCG,0.18
7,CAACTTGG,0.0538
8,CTTATACC,-0.0429
9,TAGTCTGA,0.218
10,GCTCACCC,0.265
11,CTGGTTCA,-0.0177
12,GCGGGCTA,-0.119
13,GTGTGTTA,0.278
14,CAGACTGC,0.00779
15,AGCGCACA,0.00461
16,CCATCGAG,0.0908
17,ACGGAGTG,0.00137
18,GCACCGAC,0.0173
19,CACATGAC,0.272
20,CATAATCC,0.105
21,ACAGGCGC,-0.173
22,AGTCTGCC,0.0302
23,CGTAGTCC,-0.0429
24,ATTGCTTG,-0.00443
25,GGTCTTTA,-0.0868

row,Sequence,PBM E-score
1,AATTCACG,-0.0883
2,GAAACTTA,-0.0802
3,CAAGATAA,0.0275
4,CTAGAAAC,-0.252
5,AGTCGCGG,0.351
6,ACACACTG,0.163
7,AGTCAGAT,0.27
8,GGATTTGA,-0.0695
9,ACCCCAAG,-0.0964
10,CCCCTCCC,0.171
11,AGTAGGCA,0.154
12,CCGAGTAG,0.1
13,ACCATGAC,0.307
14,GCCCCCCA,-0.244
15,AGCCCTAC,-0.108
16,AGTCGCAC,0.296
17,AAAAAAGC,-0.19
18,CCCGCCGA,0.00185
19,CGAGCTCC,-0.102
20,ATTCAGTG,0.0826
21,ACTACCAC,0.175
22,GGGATCAA,-0.109
23,ATGATTTG,0.172
24,CGGTCATA,-0.0676
25,TAGATTCA,-0.0459

row,Sequence,PBM E-score
1,GAGACTAA,-0.00777
2,CCCGCCGC,0.36
3,GGCCAGAA,-0.00605
4,ACCAACCA,0.163
5,CACGGTGC,0.0709
6,CGTCATAG,-0.155
7,ACCCATGA,0.287
8,GGGAACCA,0.176
9,AGTCAACT,0.144
10,AATTGAGG,-0.233
11,TAATCGTA,0.114
12,AACAGCTC,0.0178
13,ACGCCCCA,0.112
14,AATCACCA,0.33
15,ATGACTCG,0.457
16,AAACACAT,0.252
17,GTGATATA,0.0452
18,CCCAACCA,0.275
19,AACACCAC,0.0462
20,CGTACTCA,0.283
21,ATATCTGC,0.104
22,CCGGACTA,0.108
